# Measurements as given in PubChem BioAssay AID504891 (National Center for Advancing Translational Sciences (NCATS), 2011).
# The whole screen tested about 390,000 compounds, of which about 35 (0.009%) were called active. Roughly 6% stayed inconclusive and do not appear here. What follows is part of a selection rich in actives, with near analogues and random picks from the rest. Values without a mark were called inactive. The call rests on the fitted dose curve; in most records, active means well fitted inhibition curve with a large enough effect in the polarisation, with a control signal flat (not every such curve was filed as active); inconclusive means small, poorly fitted or top-dose-only effect, or effect the other way, or a change in a side signal; inactive means no such curve, though single readings can be large or run the other way; the % refers to the polarisation.
# Biological target: Peptidyl-prolyl cis-trans isomerase NIMA-interacting 1 (Homo sapiens) (UniProt Q13526)
# Assay: qHTS Assay to Find Inhibitors of Pin1
# Details: Pin1 FP peptide displacement, HiFluor488, 10 min; series mostly up to 115 µM; activity, negative = inhibition: at the top concentration
# Excerpt: NIH Molecular Libraries Probe Production Network [MLPCN]
# NIH Chemical Genomics Center [NCGC]
# The unique chemical properties of Pro allow for the adoption of two completely distinct amide bond conformations (cis and trans). Peptidyl-prolyl cis/trans isomerases (PPIases) are evolutionary conserved enzymes that catalyze cis/trans isomerization of peptidyl-prolyl peptide bonds. Distinct from all other PPIases such as cyclophilins and FK506-binding proteins (FKBPs), Pin1 binds a subset of phos.Ser/Thr-Pro-containing proteins using its protein-targeting WW domain and isomerizes only specific phos.Ser/Thr-Pro bonds, which cannot be effectively catalyzed by other known PPIases.
# Pin1-catalyzed conformational regulation can control a spectrum of activities of many key regulators in diverse cellular processes such as cell growth, genotoxic and other stress responses, immune response, germ cell development, neuronal differentiation and survival. Pin1 has emerged as a novel molecular timer that modulates its multiple targets at various steps of a given cellular process to synergistically control the amplitude and duration of a cellular response or process. Importantly, Pin1 is tightly regulated by multiple levels and its deregulation has an important role in a growing number of pathological conditions, including cancer, Alzheimer's disease, aging, asthma and microbial infection, providing a potentially new therapeutic option.
# The goal of this screen is to find small-molecule inhibitors of Pin1 using a fluorescence polarization competition assay. A HiFluor-488-labeled peptide binds to the active site of Pin1 and can be displaced by compounds. Compounds were screened as a concentration-titration series that ranged from 57 uM to 0.7 nM.
# NCGC Assay Protocol Summary:
# Pin1 (0.6 uM) was dispensed into black, solid 1536-well plates at 2 uL/well in 10 mM HEPES (pH 7.5), 10 mM NaCl, 0.01% Tween20, 1 mM DTT, and 1% glycerol. Then, 23 nL of compounds or DMSO were delivered to each well using a pin tool. Two uL of Pin1-1b-HiFluor488 peptide (10 mM HEPES (pH 7.5), 10 mM NaCl, 0.01% Tween20, 1 mM DTT, and 1% glycerol, 0.02 uM Pin1-1b-HiFluor488) was then dispensed, and plates were incubated at room temperature for 10 min. The plates were measured on a ViewLux plate reader for fluorescence polarization signal using a 480/20 nM nm excitation filter and 540/25 nM nm S and P emission filters with a 20 second exposure. The %Activity was determined from the corrected fluorescence polarization values. Unlabeled Pin1-1c peptide was used as a control (3.5 mM two-fold serial; 20 uM final concentration) along with a 1x (0.3 uM) and 0x (no-enzyme) Pin1 enzyme control to normalize %Activity of identified inhibitors; 0x enzyme values corresponded to 100%Activity (full inhibition), while 1x Pin1 enzyme values were used to normalize 0%Activity (no inhibition).
# Concentration-response curves were fitted to the signals arising from the resulting fluorescence polarization. The concentration-effect curves were then classified based on curve quality (r2), response magnitude and degree of measured activity, and compounds were subsequently categorized based on their curve class.
# Keywords: Peptidyl prolyl isomerase, Pin1, fluorescence polarization, MLSMR, MLPCN, NIH Roadmap, qHTS, NCGC
# Chain of Peptidyl-prolyl cis-trans isomerase NIMA-interacting 1 (Homo sapiens) (Q13526 whole entry, looked up): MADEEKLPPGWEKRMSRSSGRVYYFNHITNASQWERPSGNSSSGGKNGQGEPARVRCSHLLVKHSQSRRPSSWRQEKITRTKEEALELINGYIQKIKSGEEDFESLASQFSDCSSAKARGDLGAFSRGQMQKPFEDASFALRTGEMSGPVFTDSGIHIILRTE
row,Compound,"activity, negative = inhibition"
1,O=C(CSCc1cnn(-c2ccccc2)c1-n1cccc1)NCc1ccc(Cl)cc1,26.7%
2,COc1ccc(-c2nc(=N)sn2-c2ccccc2)cc1,8.42%
3,CCCN1CCC(=O)N(C(CSc2ccc(C)cc2)Cc2ccccc2)CC1 (stereo not given),1.02%
4,COc1cccc(C(=O)NC2CCN(C#N)CC2)c1,-5.15%
5,CC(=O)N1c2ccccc2CC1C(=O)N1CCN(c2ccc(F)cc2)CC1 (stereo not given),-8.41%
6,Cc1ccc(CNc2ncnc3cc(-c4ccc5c(c4)OCO5)ccc23)o1,62%
7,Cc1ccc(S(=O)(=O)NC(N)=NCCC[C@@H](NC(=O)CNC(=O)c2ccccc2)C(=O)Nc2cc(C(F)(F)F)ccc2Cl)cc1,4.14%
8,O=C(c1ccco1)n1nc(-c2ccc(Cl)cc2)nc1NCc1ccccc1,-4.7%
9,Cc1ccccc1CNC(=O)C(=O)NCC(c1cccs1)S(=O)(=O)c1cccs1 (stereo not given),-12.7%
10,Cc1ccc(-c2nc(=N)sn2Cc2ccccc2)cc1,0.942%
11,Cc1ccc(C)c(N2CCN(C(=O)C3CCC(CNS(=O)(=O)c4cccs4)CC3)CC2)c1 (stereo not given),38.7%
12,COc1ccc(CN(Cc2ccccc2)C(=O)c2ccc(O)cc2)cc1COc1ccc(NC(C)=O)cc1,7.88%
13,Cc1cccc(C(=O)NCCc2nc3ccccc3n2Cc2ccccc2Cl)c1,-1.58%
14,COc1ccc(OCc2ccc(-c3nc(C#N)c(N4CCN(c5ccccc5)CC4)o3)o2)cc1,-7.37%
15,O=c1c2ccccc2nc2sc(Nc3ccc4c(c3)OCO4)nn12,-1.55%
16,Cc1ccc(NC(=O)c2cc3cc(C)ccc3n2C)cc1,-5.9%
17,Cc1c(Cl)cccc1NC(=O)CCS(=O)(=O)c1ccc2c(c1)oc(=O)n2C,0.402%
18,O=C(COc1ccccc1)NCc1ccc2c(c1)CCN2C(=O)c1ccc(F)cc1,-3.72%
19,COc1ccc(CNC(=O)CSc2n[nH]c(-c3ccc(F)cc3)n2)cc1,-3.7%
20,Cc1cc2c(s1)c1cnn(Cc3c(F)cccc3Cl)c(=O)c1n2C,-0.0245%
21,COc1ccc(C2/C=C\CN(Cc3ccco3)C(C)C(=O)N2Cc2ccc(F)cc2)cc1 (stereo not given),25.5%
22,CCC(=O)N1CCc2cc(CNS(=O)(=O)c3ccc(Br)s3)ccc21,-1.02%
23,COc1ccc(C2Nc3cccc(OC)c3C(=O)N2Cc2ccccc2)cc1COc1ccc(NC(C)=O)cc1 (stereo not given),34.9%
24,CN1CCOc2cc(S(=O)(=O)N3CCN(S(=O)(=O)c4c(F)cccc4F)CC3)cnc21,-1.45%

row,Compound,"activity, negative = inhibition"
1,CCCN(CCC)CCNC(=O)Cn1cnc2sc(C)c(S(=O)(=O)N3CCC(C)CC3)c2c1=O,-1.59%
2,CN(C)c1ccc(C(=O)NCC(=O)OC(C(=O)Nc2cc(C(F)(F)F)ccc2Cl)c2ccccc2)cc1 (stereo not given),-0.299%
3,O=S1(=O)N=C(Oc2cccc(Br)c2)c2ccccc21,6.87%
4,CCOC(=O)C1CCN(C(=O)CSc2c3c(nc4ccc(Cl)cc24)CCCC3)CC1,-0.165%
5,CC1CCCCN1S(=O)(=O)c1ccc(F)c(C(=O)Nc2ccccc2C(F)(F)F)c1 (stereo not given),-3.9%
6,Cc1cc(C)n2ncc(C(=O)Nc3cccc(C#N)c3)c2n1,1.24% [at 28.7 µM]
7,Cc1ccccc1CN1CCC(CNC(=O)c2cc3ccc4cccnc4c3[nH]2)CC1,2.12%
8,Cc1cccc(N2CCN(S(=O)(=O)c3ccc4[nH]c5c(c4c3)CCCCC5)CC2)c1C,16.4%
9,COc1cc(F)c(S(=O)(=O)N2CCCN(S(=O)(=O)c3ccc(N)cc3)CC2)c(F)c1,0.343%
10,CC(=O)N1CCCc2ccc(NS(=O)(=O)c3ccc(F)cc3F)cc21,49.4%
11,C=C1CCN(C(CC(C)C)C(=O)NCc2cc(OC)c(OC)c(OC)c2)S(=O)(=O)c2ccccc21 (stereo not given),3.4%
12,Cc1ccc(Cl)cc1NC(=O)Cc1ccc(-n2c(C)nc3cccnc32)cc1,20.3%
13,COc1cc(OC)c2c(c1C(CCN1CCCCC1)c1ccc(N(C)C)cc1)OC(=O)CC2c1ccc(N(C)C)cc1 (stereo not given),4.39%
14,Cc1cccc(CNC(=O)c2cnc3sc(N4CCCCC4)nn3c2=O)c1,-0.196%
15,COc1cccc(C2c3c(ncn(-c4cccc(Br)c4)c3=N)Oc3ccc4ccccc4c32)c1 (stereo not given),14.3%
16,N#CN1CCC(NC(=O)c2ccc(F)cc2)CC1,-0.423%
17,O=C(CN1c2ccccc2S(=O)(=O)c2ccccc21)Nc1cccc(C(F)(F)F)c1,4.41%
18,COc1ccc(Cn2ccn(CC(=O)Nc3cc(C)ccc3C)c(=O)c2=O)cc1,0.673%
19,Cc1cc(C)cc(NC(=O)CSc2nc(=O)n(CCN3CCOCC3)c3c2CCC3)c1,-1.89%
20,CCCC(=O)Nc1cc(C(=O)NCc2ccc(OC)cc2)ccc1S(=O)(=O)c1ccc(Cl)cc1,8.08%
21,COc1ccc(CNC(=O)c2ccc3c(c2)nc2n3CCOC2)c(OC)c1,0.756%
22,CCCOc1ccc(NC(=O)CC2C(=O)N(c3ccccc3)C(=O)N2Cc2ccco2)cc1 (stereo not given),1.04%
23,COC(=O)c1ccc(NC(=O)c2cnn(-c3ccc(Cl)cc3)c2C2CCN(C(=O)OC(C)(C)C)CC2)cc1,22.6%
24,O=C(NCc1nnc(C(=O)Nc2ccc(C(F)(F)F)cc2Cl)o1)c1ccccc1,4.91%

row,Compound,"activity, negative = inhibition"
1,CC(C)c1ccc(NC(=O)C2CCN(c3nc(-c4ccc(C(C)C)cc4)no3)CC2)cc1,1.54%
2,Cc1ccc(-c2nnc3c4ccccc4c(C)nn23)cc1NC(=O)c1cccc(Br)c1,-5.3%
3,CCc1cc2c(cc3c(=O)n(CC(=O)N4CCN(c5cc(Cl)ccc5C)CC4)ncn32)s1,3.35%
4,NC(=O)C1CCN(C(=O)c2cccc(NC(=O)c3nsc4ccccc34)c2)CC1,-12%
5,COc1ccc(-c2ccc(C3C4C=CCCC4(C)C(=O)N3Cc3ccccc3)c(F)c2)cc1OC (stereo not given),-0.544%
6,O=C1CCc2cc(S(=O)(=O)Nc3cccc(Oc4ccccc4)c3)ccc2N1,4.76%
7,CCCc1cc(=O)n2[nH]c(NCc3ccc(CC)cc3)nc2n1,-1.99%
8,COc1ccc(N2CCN(C(=O)c3c(C)oc4nc(C)nc(N5CCCC5)c34)CC2)cc1,7.79%
9,COc1ccc(N2CCN(S(=O)(=O)c3ccc4c(c3)CC(=O)N4)CC2)cc1,31.3% [at 230 µM]
10,Brc1ccc2c(c1)NC(c1cccnc1)=NC(c1ccccc1)=N2,-8.22%
11,CCC(=O)Nc1ccccc1-c1nc2ccccc2n(CC(=O)Nc2ccc(C)c(C)c2)c1=O,-8.24%
12,CCOc1ccc(NC(=O)C(=O)NCCc2csc3nc(-c4ccccc4F)nn23)cc1,14.9%
13,COc1ccc(CNC(=O)COCc2cc(-c3cccs3)on2)cc1OC,-2.23%
14,O=C(COc1ccccc1F)Nc1ccc(C(=O)OCc2cc(=O)n3nc(C4CC4)sc3n2)cc1,-6.29%
15,Cn1c(=O)oc2cc(S(=O)(=O)CCC(=O)NCCc3ccc(Cl)cc3)ccc21,-2.53%
16,Cc1ccc(C(=O)NC2CCN(C#N)CC2)cc1,5.3%
17,CCCS(=O)(=O)N1CCC(n2c(C(F)(F)F)nc3cccnc32)CC1,1.49%
18,CCc1ccc(CNC(=O)C2CCN(c3nn4cc(-c5ccc(F)cc5)nc4s3)CC2)cc1,0.155%
19,CCCc1nn2c(=O)cc(COC(=O)c3ccc(NC(=O)C(C)Oc4ccccc4)cc3)nc2s1 (stereo not given),-8.84%
20,COc1ccc(NC(=O)CCc2nnc3n(CC(C)C)c(=O)c4ccccc4n23)cc1OC,0.559%
21,O=C(OCC#CCSc1nnc(-c2ccco2)o1)c1ccc(F)cc1,-1.5%
22,COc1cc(Cl)c(C)cc1Nc1nnc(-n2nc(C)cc2C)c2ccccc12,0.488%
23,CC(=O)NC(c1cccs1)c1cc(Cl)c2cccnc2c1O (stereo not given),0.471%
24,Cc1cc2c(s1)c1cnn(Cc3cc(F)c(Cl)cc3Cl)c(=O)c1n2C,-4%

row,Compound,"activity, negative = inhibition"
1,O=C(O)c1ccc(Cn2c(SCc3ccc(F)cc3)nc3ccncc32)cc1,-0.106%
2,COc1cc(OC)c(NC(=O)c2nc(-c3ccncc3)no2)cc1Cl,17.2%
3,COc1ccccc1/C=C/c1nc(C#N)c(NC(C)c2ccccc2)o1 (stereo not given),6.03%
4,Cc1cc(C(=O)OCC(=O)N2C(C)CCCC2C)c2ccccc2n1 (stereo not given),3.11%
5,CCOc1ccccc1C(=O)Nc1ccc(S(=O)(=O)N2CCCCC2c2cccnc2)cc1 (stereo not given),21.9%
6,O=C(O)c1ccc2c(c1)N(Cc1ccc(F)cc1)C(=O)c1ccccc1S2=O (stereo not given),0.384%
7,O=c1c2ccccc2nc2sc(Nc3ccc(Oc4ccccc4)cc3)nn12,-0.254%
8,COc1ccc(-c2ccc3ncnc(NCc4cccs4)c3c2)cc1OC,0.753%
9,CCc1ccccc1NC(=O)N1CCC2(CC1)Oc1ccccc1C(=O)N2Cc1ccccc1F,-1.18%
10,CCn1c(C)c(C)c2cc(C(=O)NCCc3cc(OC)ccc3OC)ccc21,23.6%
11,Cc1ccc(Nc2c(-c3ccc(Cl)cc3)nc3sccn23)c(C)c1,1.8%
12,O=C1NS(=O)(=O)c2ccccc21,-0.655%
13,O=C(c1ccccc1F)N1CCC(c2nc3c(nnn3Cc3cccc(F)c3)c(=O)[nH]2)CC1,-1.2%
14,COc1ccc(Br)cc1C1C2C=CCC(C)C2C(=O)N1Cc1ccccc1 (stereo not given),-1.96%
15,COc1cccc(Cn2c(SCc3ccc(C(=O)N4CCC(C)CC4)cc3)nc3ccncc32)c1,5.45%
16,COc1cc(OC)c2c(C)cc(=O)oc2c1C(CCN1CCCCC1)c1ccc(N(C)C)cc1 (stereo not given),0.75%
17,O=C1CC(c2ccccc2)CC2=C1C(c1ccco1)n1nc(C(F)(F)F)nc1N2 (stereo not given),-3.33%
18,COc1ccc(C(=O)N(Cc2ccccc2)Cc2ccc(OC)c(COc3ccc(NC(C)=O)cc3)c2)c(O)c1,2.36%
19,COc1ccc(OC)c(NC(=O)CN2CCCN(Cc3cc(C)ccc3C)S2(=O)=O)c1,-5.1%
20,O=C(CC1Oc2ccc(Cl)cc2NC1=O)NCc1ccccc1 (stereo not given),1.66%
21,COc1ccc(CCC(=O)NCc2ccc3c(c2)CCN3C(=O)c2ccc(F)cc2)cc1,-7.47%
22,C=CCNC(=O)c1ccc2nc(-c3ccco3)c(-c3ccco3)nc2c1,20.3%
23,O=S(=O)(c1ccc2nc(NCc3ccccc3Cl)ccc2c1)N1CCCCC1,44.9%
